PubChem BioAssay (Tox21)
Records with an inconclusive call do not appear. The source made the active and inactive calls. Unless noted, calls follow the shape of the dose curve; as a rule, active = well fitted curve in the direction sought with a large enough effect in the repeat runs; inconclusive = weak or mixed curves; inactive = no such curve, though single readings can be large; an effect the other way counts as inactive or inconclusive.

Assays:
[1] = biological target: Retinoic acid receptor RXR-alpha (Homo sapiens) (UniProt P19793); experiment: qHTS assay to identify small molecule agonists of the RXR signaling pathway (AID 1159527; calls by dose curve; also: nearly all actives have a fitted effect of over 35% in size; also: potency is read from the fitted curve at half-maximal effect)
Procedure, shortened: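 Beta-lactamase reporter assay, agonist format. Engineered HEK 293T line, charcoal-stripped FBS at 2%, overnight (16 hr) exposure, fluorescence at 460 and 530 nm after 405 nm excitation.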

[2] = qHTS assay to identify small molecule agonists of the RXR signaling pathway - cell viability counter screen (AID 1159529); also: nearly all actives have a fitted effect of over 50% in size; also: potency is read from the fitted curve at half-maximal effect
Procedure, shortened: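 Same-well viability check after the LiveBLAzer FRET read: CellTiter-Glo added, luminescence measured after 30 min at room temperature. Reporter HEK 293T cells had been treated with compounds for 16 hr following a 5 hr preincubation.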

[3] = qHTS assay to identify small molecule antagonists of the retinoid acid receptor (RAR) signaling pathway - cell viability counter screen (AID 1159551); also: nearly all actives have a fitted effect of over 35% in size; also: potency is read from the fitted curve at half-maximal effect
Procedure, shortened: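 Viability of C3RL4 cells is quantified from ATP by luminescence after 6 h treatment at 37 C with compounds and 1 uM retinol.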

[4] = qHTS assay to identify small molecule antagonists of the retinoic acid receptor (RAR) signaling pathway (AID 1159552; also: nearly all actives have a fitted effect of over 50% in size)
Procedure, shortened: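 Readout: luciferase luminescence, 30 min post-reagent at RT. Setup: C3RL4 RARE reporter cells, compounds plus retinol 1 uM final, 6 hr incubation at 37 C and 5% CO2.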

[5] = qHTS assay to identify small molecule agonists of the retinoic acid receptor (RAR) signaling pathway (AID 1159553); details: C3RL4 RARE luciferase reporter, agonist, 6 h; activation: at 73.3 µM (top of the series); also: potency is read from the fitted curve at half-maximal effect
Procedure, shortened: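 Compounds dissolved in DMSO were pinned onto C3RL4 cells seeded the previous day, and plates were held 6 hr at 37 C. RARE-driven luciferase output was then read by luminescence.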

[6] = qHTS assay to identify small molecule antagonists of the estrogen related receptor (ERR) signaling pathway - cell viability counter screen (AID 1224818);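 also: viability measured after 17.5 h of compound exposure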
Procedure, shortened: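 Cytotoxicity check run alongside the ERR antagonist screen: cells exposed to test compounds 17.5 h at 37 C, viability taken as CellTiter-Fluor fluorescence intensity.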

[7] = qHTS assay to identify small molecule agonists of the estrogen related receptor (ERR) signaling pathway (AID 1224820)
Procedure, shortened: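 Luminescence readout (One-Glo, 30 min RT) from NTP-supplied ERR cell line exposed to compounds for 18 h at 37 C. Cells seeded 2,000 per well and pre-incubated 6 h before pin-tool compound transfer.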

[8] = test system: estrogen-related receptor alpha (ERRalpha) with PGC-1alpha coactivator, human; experiment: qHTS assay to identify small molecule antagonists of the estrogen related receptor signaling pathway with the pleiotropic PPARgamma coactivator (PGC) (AID 1224821; calls by dose curve;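 also: lower luminescence signal means antagonism of PGC/ERR signalling; nearly all actives have a fitted effect of over 50% in size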)
Procedure, shortened: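 PGC/ERR reporter cells; 6 h pre-incubation 37 C/5% CO2; pin-tool compound in DMSO, 18 h 37 C; One-Glo added, 30 min RT; luminescence read. qHTS antagonist mode.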

[9] = qHTS assay to identify small molecule antagonists of the estrogen related receptor (ERR) signaling pathway (AID 1224819;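 also: luminescence from an ERR-driven luciferase reporter measured with One-Glo reagent; nearly all actives have a fitted effect of over 50% in size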)
Procedure, shortened: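 ERR reporter cells were plated at 2,000 cells/well and left 6 h at 37 C/5% CO2 before pin-tool transfer of compounds in DMSO. After 18 h at 37 C, One-Glo was added and luminescence was read 30 min later at room temperature.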

[10] = qHTS assay to identify small molecule antagonists of the estrogen related receptor signaling pathway with the pleiotropic PPARgamma coactivator (PGC) cell viability counter screen (AID 1224822;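 also: viability read after 17.5 h compound exposure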)
Procedure, shortened: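 Viable cell signal (CellTiter-Fluor, 30 min, 37 C/5% CO2) was measured in PGC/ERR cells after a 17.5 h compound incubation.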

Measured: Potency

Sequence of Retinoic acid receptor RXR-alpha (Homo sapiens) (P19793 whole entry, looked up): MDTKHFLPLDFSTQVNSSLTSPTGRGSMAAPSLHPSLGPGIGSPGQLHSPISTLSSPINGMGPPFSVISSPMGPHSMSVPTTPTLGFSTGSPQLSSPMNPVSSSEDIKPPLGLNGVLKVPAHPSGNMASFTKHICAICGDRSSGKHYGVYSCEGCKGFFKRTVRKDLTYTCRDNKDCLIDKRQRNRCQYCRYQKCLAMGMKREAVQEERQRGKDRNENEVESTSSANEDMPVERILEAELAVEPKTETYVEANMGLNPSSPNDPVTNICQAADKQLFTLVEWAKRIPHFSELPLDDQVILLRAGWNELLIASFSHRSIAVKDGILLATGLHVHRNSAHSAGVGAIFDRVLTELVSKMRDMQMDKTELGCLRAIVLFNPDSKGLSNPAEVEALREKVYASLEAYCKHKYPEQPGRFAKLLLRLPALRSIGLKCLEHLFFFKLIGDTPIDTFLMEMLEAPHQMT

CCN(CC)CCNC(=O)COc1ccc(OC)cc1
inactive: [1] | [2] | [3] | [4] | [5]

CCCC(=O)C(=O)O
inactive: [1] | [2] | [3] | [4] | [5]

CC1(C)O[C@@H]2C[C@H]3[C@@H]4C[C@H](F)C5=CC(=O)C=C[C@]5(C)[C@H]4[C@@H](O)C[C@]3(C)[C@]2(C(=O)CO)O1
inactive: [1] | [2] | [3]

Cc1cc(O)c(C)c(C)c1O
inactive: [1] | [2] | [3]

C/C=C/C=C/C=O
inactive: [1]

CN1C(=O)OC(C)(C)C1=O
inactive: [1] | [2] | [3] | [4] | [5]

C[C@H]1C[C@H](O)c2ccsc2S1(=O)=O
inactive: [1] | [2] | [3] | [4] | [5]

CCC1NC(=O)c2cc(S(N)(=O)=O)c(Cl)cc2N1 (configuration not stated)
inactive: [1] | [2] | [3]

CO[C@]1(NC(=O)CSC(F)F)C(=O)N2C(C(=O)O)=C(CSc3nnnn3CCO)CO[C@H]21
inactive: [1] | [2] | [3] | [4] | [5]

Cc1ccc(C(C)(C)O)cc1
inactive: [1] | [2] | [3]

C=CC(C)(CCC=C(C)C)OC(=O)CC(C)C (configuration not stated)
inactive: [1] | [2] | [3] | [4] | [5]

CCCCCC[C@@H](O)C/C=C\CCCCCCCC(=O)O
active: [1] 49 µM | [2] 38.9 µM

C=C1C[C@@]23CC[C@H]4[C@@](C)(CCC[C@@]4(C)C(=O)O[C@@H]4O[C@H](CO)[C@@H](O)[C@H](O)[C@H]4O)[C@@H]2CC[C@]1(O[C@@H]1O[C@H](CO)[C@@H](O)[C@H](O[C@@H]2O[C@H](CO)[C@@H](O)[C@H](O)[C@H]2O)[C@H]1O[C@@H]1O[C@H](CO)[C@@H](O)[C@H](O)[C@H]1O)C3
inactive: [1] | [2] | [3] | [4] | [5]

CCC=CC#N
inactive: [1] | [2] | [3]

CC(=O)c1cc2ccccc2s1
inactive: [1] | [2] | [3] | [4] | [5]

Nc1cccc2c1CN(C1CCC(=O)NC1=O)C2=O (configuration not stated)
inactive: [1] | [2] | [3] | [4] | [5]

NCCNCCO
inactive: [1] | [2] | [3] | [4] | [5]

CC(CN(C)C)C(C)(O)Cc1ccc(Cl)cc1 (configuration not stated)
inactive: [1] | [2] | [3] | [4] | [5]

CC(=O)OCC(=O)NCCCOc1cccc(CN2CCCCC2)c1
inactive: [1] | [2] | [3]

CCCCN(CCN(CCCC)C(=O)N1CCOCC1)C(=O)N1CCOCC1
inactive: [1] | [2] | [3] | [4]

CCC(=O)C1CC(C(C)C)CC=C1C (configuration not stated)
inactive: [1] | [2] | [3] | [4] | [5]

O=C(O)c1ccc(OCCCOc2ccc(C(=O)O)cc2)cc1
inactive: [1] | [2] | [3]

CCC1(CO)COCOC1
inactive: [1] | [2] | [3] | [4] | [5]

CC(=O)Nc1ccc(C)cc1C
inactive: [1] | [2] | [3]

CCCCCCCCOc1ccc(C(=O)O)cc1
active: [1] 19.3 µM
inactive: [2] | [3]

C[C@@H](O)[C@H]1C(=O)N2C(C(=O)O)=C([C@H]3CCCO3)S[C@H]12
inactive: [1] | [2] | [3] | [4] | [5]

C=C1c2cccc(O)c2C(O)=C2C(=O)[C@]3(O)C(O)=C(C(N)=O)C(=O)[C@@H](N(C)C)[C@@H]3[C@@H](O)[C@H]12
inactive: [1] | [2] | [3] | [4] | [5]

CCOC(C)=O
inactive: [1] | [2] | [3] | [4] | [5]

O[C@@H]1CO[C@H]2[C@@H]1OC[C@@H]2O
inactive: [1] | [2] | [3] | [4] | [5]

CC(O)c1ccccc1 (configuration not stated)
inactive: [1] | [2] | [3] | [4] | [5]

O=C(OC(=O)c1ccccc1)c1ccccc1
inactive: [1] | [2] | [3]

C1COC1
inactive: [1] | [2] | [3] | [4]

Cc1cc(C)cc(N)c1
inactive: [1] | [2] | [3]

CCCCOc1ccc(OCCCN2CCOCC2)cc1
active: [5] 21.1 µM
inactive: [1] | [2] | [3] | [4]

O=c1cc(-c2ccccc2)oc2ccc3ccccc3c12
active: [2] 19.5 µM | [3] 24.3 µM
inactive: [1]

O=[N+]([O-])c1ccc(Nc2ccc(Nc3ccccc3)c(S(=O)(=O)O)c2)c([N+](=O)[O-])c1
inactive: [1] | [2] | [3]

CCCCCCC(C)(C)C(=O)O
inactive: [1] | [2] | [3] | [4] | [5]

O=C(O)CCC(=O)C(=O)O
inactive: [1] | [2] | [3] | [4] | [5]

OCCOCC#CCOCCO
inactive: [1] | [2] | [3]

CC(C)=CCC/C(C)=C/CC/C(C)=C/CCC(=O)OC/C=C(\C)CCC=C(C)C
inactive: [1] | [2] | [3] | [4] | [5]

CCOC(=O)C1=C(C)NC(C)=C(C(=O)OC)C1c1cccc(Cl)c1Cl (configuration not stated)
inactive: [1] | [3] | [5] | [6] | [7] | [8]

CC1=C(CC=O)C(C)(C)CCC1
inactive: [1] | [3]

NC1[C@H]2CN(c3nc4c(cc3F)c(=O)c(C(=O)O)cn4-c3ccc(F)cc3F)C[C@@H]12 (some centres not stated)
inactive: [3] | [6] | [9] | [8] | [10]
active: [1] 19 µM

CC(C)C(O)(c1ccc(OC(F)(F)F)cc1)c1cncnc1 (configuration not stated)
inactive: [1] | [3] | [4] | [5]

O=C(/C=C/c1ccc(O)c(O)c1)O[C@@H]1C[C@@](OC(=O)/C=C/c2ccc(O)c(O)c2)(C(=O)O)C[C@@H](O)[C@@H]1O
inactive: [1] | [3] | [4] | [5]

OC(CCN1CCCC1)(c1ccccc1)C1CCCCC1 (configuration not stated)
inactive: [1] | [2] | [3] | [5]

CNC(=O)c1cnn(-c2nc(N)c3ncn([C@@H]4O[C@H](CO)[C@@H](O)[C@H]4O)c3n2)c1
inactive: [1] | [3] | [4] | [5]

C1C[C@@H]2[C@H]3CC[C@H](C3)[C@@H]2C1
inactive: [1] | [2] | [3] | [4] | [5]

O=C(Cn1ccnc1[N+](=O)[O-])NCCO
inactive: [1] | [2] | [4] | [5]

CCOC(=O)c1ccc(O)c(O)c1
inactive: [1] | [2] | [4] | [5]

COc1cc(C(=O)NCCCCCC(=O)O)cc(OC)c1OC
inactive: [1] | [2] | [3] | [4] | [5]

Cc1cc(C)c(N)cc1C
inactive: [1] | [2] | [3] | [4] | [5]

O=C1c2ccccc2C(=O)C1(O)O
inactive: [1] | [4]

CC[N+](CC)(CCNC(=O)C(=O)NCC[N+](CC)(CC)Cc1ccccc1Cl)Cc1ccccc1Cl
inactive: [1] | [2] | [3] | [4] | [5]

CCOC(=O)OC(C)OC(=O)[C@@H]1N2C(=O)[C@@H](NC(=O)[C@H](N)c3ccccc3)[C@H]2SC1(C)C (some centres not stated)
inactive: [1] | [2] | [4] | [5]

CO/N=C(/C(=O)N[C@@H]1C(=O)N2C(C(=O)O)=C(COC(N)=O)CS[C@H]12)c1ccco1
inactive: [1] | [2] | [4] | [5]

Cc1ccccc1N=C(N)Nc1ccccc1C
inactive: [1] | [3] | [4] | [5]

CN1C[C@H](C(=O)N[C@]2(C)O[C@@]3(O)[C@@H]4CCCN4C(=O)[C@H](Cc4ccccc4)N3C2=O)C[C@@H]2c3cccc4[nH]cc(c34)C[C@H]21
inactive: [1] | [3] | [4] | [5] | [7]

CCCCCCCCCCC(=O)O
inactive: [3] | [4] | [5]
active: [1] 49.6 µM

CCOC(=O)c1ccc(I)cc1
inactive: [1] | [3] | [4] | [5]

Oc1cc2c(cc1O)[C@H]1c3ccc(O)c(O)c3OC[C@@]1(O)C2
inactive: [1] | [2] | [4]
active: [5] 55.1 µM

OC1(c2ccccc2)CCNCC1
inactive: [1] | [2] | [3] | [4] | [5]

O=C1Cc2cc(Cl)ccc2N1
inactive: [1] | [2] | [5]

O=C1c2ccccc2C(=O)C1c1nc2ccccc2c(Br)c1O
inactive: [1] | [2] | [4]
active: [5] 24.3 µM

CC1(C)S[C@@H]2[C@H](NC(=O)C(c3ccccc3)S(=O)(=O)O)C(=O)N2[C@H]1C(=O)O (some centres not stated)
inactive: [1] | [3] | [4] | [5]

O=c1[nH]c2ccc(Cl)cc2o1
inactive: [1] | [2] | [3] | [4] | [5]

O=c1c(O)c(-c2ccc(O)cc2)oc2cc(O)cc(O)c12
active: [5] 18.4 µM
inactive: [1] | [2] | [4]

O=C(O)CCCCCCCCCCCBr
inactive: [1] | [3] | [4]

CC(=O)[C@H]1[C@H](C#N)C[C@H]2[C@@H]3CC=C4C[C@@H](O)CC[C@]4(C)[C@H]3CC[C@@]21C
inactive: [1] | [2] | [4]

CCCCCC[C@@H](O)C/C=C\CCCCCCCC(=O)OCC(O)CO (some centres not stated)
active: [1] 49 µM
inactive: [3] | [4] | [5]

CC(CC1c2ccccc2CCc2ccccc21)CN(C)C (configuration not stated)
inactive: [1] | [3] | [5]

CC(CCC(=O)O)C(=O)O (configuration not stated)
inactive: [1] | [2] | [4] | [5]

N#[N+]c1ccc2c(S(=O)(=O)[O-])cccc2c1O
inactive: [1] | [3] | [4] | [5]

CCn1cc(C(=O)O)c(=O)c2cc(F)c(N3CCNCC3)cc21
inactive: [1] | [2] | [3] | [4] | [5]

C=C1CCC2CC1C2(C)C (configuration not stated)
inactive: [1] | [2] | [3] | [4] | [5]

NC(=O)c1ccncc1
inactive: [1] | [3] | [4] | [5]

C=CCc1ccccc1OCC(O)CNC(C)C (configuration not stated)
inactive: [1] | [2] | [3] | [6] | [10]
